Assay results reported in the supplement of paper PMC4466140.

B1: unnamed (peptide)
chain: GPPPPLPPPLFPSSS
B2: unnamed (peptide)
chain: APKHAPPPVPNETDN
B3: unnamed (peptide)
chain: PALPSLPPPPLLNVD

target: AgAbp1; experiment: SPOT peptide array binding signal intensity (averaged, normalized) (arbitrary units (background-subtracted, floor 0; scale differs between SH3 domains)); higher = stronger binding of the SH3 domain to the peptide
Summary of the method: (§1)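 GST-fused SH3 domains from four yeast species were expressed in E. coli BL21(DE3), purified on glutathione Sepharose and incubated at 10 μg/ml overnight at 4°C in TBS-based blocking buffer on cellulose membranes carrying synthetic 15-mer peptides, with cysteines replaced by serines. Bound protein was detected with anti-GST antibody, an HRP anti-mouse secondary and luminol, then imaged and quantified with Genespotter. Binding signal is the normalized, background-subtracted spot intensity averaged over replicates, in arbitrary units that differ between domains.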

Binder	SPOT peptide array binding signal intensity
B1	≤ 0
B3	≤ 0

target: AgBbc1; experiment: as above
Summary of the method: as §1

Binder	SPOT peptide array binding signal intensity
B1	≤ 0
B3	0.5

target: AgBem1-D1; experiment: as above
Summary of the method: as §1

Binder	SPOT peptide array binding signal intensity
B1	31
B3	≤ 0

target: AgBzz1-D1; experiment: as above
Summary of the method: as §1

Binder	SPOT peptide array binding signal intensity
B1	≤ 0
B3	≤ 0

target: AgBzz1-D2; experiment: as above
Summary of the method: as §1

Binder	SPOT peptide array binding signal intensity
B1	≤ 0
B3	8.5

target: AgCyk3; experiment: as above
Summary of the method: as §1

Binder	SPOT peptide array binding signal intensity
B1	≤ 0
B3	≤ 0

target: AgFus1; experiment: as above
Summary of the method: as §1

Binder	SPOT peptide array binding signal intensity
B1	≤ 0
B3	≤ 0

target: AgHof1; experiment: as above
Summary of the method: as §1

Binder	SPOT peptide array binding signal intensity
B1	1830
B3	1370

target: AgHse1; experiment: as above
Summary of the method: as §1

Binder	SPOT peptide array binding signal intensity
B1	62.5
B3	≤ 0

target: AgLsb1; experiment: as above
Summary of the method: as §1

Binder	SPOT peptide array binding signal intensity
B1	≤ 0
B3	≤ 0

target: AgLsb4; experiment: as above
Summary of the method: as §1

Binder	SPOT peptide array binding signal intensity
B1	≤ 0
B3	≤ 0

target: AgMyo5; experiment: as above
Summary of the method: as §1

Binder	SPOT peptide array binding signal intensity
B1	1900
B3	2040

target: AgNbp2; experiment: as above
Summary of the method: as §1

Binder	SPOT peptide array binding signal intensity
B1	≤ 0
B3	≤ 0

target: AgRvs167; experiment: as above
Summary of the method: as §1

Binder	SPOT peptide array binding signal intensity
B1	1
B3	≤ 0

target: AgSho1; experiment: as above
Summary of the method: as §1

Binder	SPOT peptide array binding signal intensity
B1	≤ 0
B3	77.5

target: AgSla1-D1-D2; experiment: as above
Summary of the method: as §1

Binder	SPOT peptide array binding signal intensity
B1	≤ 0
B3	≤ 0

target: AgSla1-D3; experiment: as above
Summary of the method: as §1

Binder	SPOT peptide array binding signal intensity
B1	≤ 0
B3	≤ 0

target: CaAbp1-D1; experiment: as above
Summary of the method: as §1

Binder	SPOT peptide array binding signal intensity
B1	1
B3	12

target: CaAbp1-D2; experiment: as above
Summary of the method: as §1

Binder	SPOT peptide array binding signal intensity
B1	≤ 0
B3	22

target: CaBbc1; experiment: as above
Summary of the method: as §1

Binder	SPOT peptide array binding signal intensity
B1	1
B3	≤ 0

target: CaBem1-D1; experiment: as above
Summary of the method: as §1

Binder	SPOT peptide array binding signal intensity
B1	114
B3	≤ 0

target: CaBzz1-D1; experiment: as above
Summary of the method: as §1

Binder	SPOT peptide array binding signal intensity
B1	93
B3	≤ 0

target: CaBzz1-D2; experiment: as above
Summary of the method: as §1

Binder	SPOT peptide array binding signal intensity
B1	10
B3	1

target: CaCyk3; experiment: as above
Summary of the method: as §1

Binder	SPOT peptide array binding signal intensity
B1	≤ 0
B3	≤ 0

target: CaFus1; experiment: as above
Summary of the method: as §1

Binder	SPOT peptide array binding signal intensity
B1	≤ 0
B3	≤ 0

target: CaHof1; experiment: as above
Summary of the method: as §1

Binder	SPOT peptide array binding signal intensity
B1	178
B3	1170

target: CaHse1; experiment: as above
Summary of the method: as §1

Binder	SPOT peptide array binding signal intensity
B1	1.5
B3	0.25

target: CaLsb1; experiment: as above
Summary of the method: as §1

Binder	SPOT peptide array binding signal intensity
B1	≤ 0
B3	0.25

target: CaLsb4; experiment: as above
Summary of the method: as §1

Binder	SPOT peptide array binding signal intensity
B1	11.5
B3	≤ 0

target: CaMyo5; experiment: as above
Summary of the method: as §1

Binder	SPOT peptide array binding signal intensity
B1	284
B3	293

target: CaNbp2; experiment: as above
Summary of the method: as §1

Binder	SPOT peptide array binding signal intensity
B1	6.5
B2	≤ 0
B3	≤ 0

target: CaRvs167; experiment: as above
Summary of the method: as §1

Binder	SPOT peptide array binding signal intensity
B1	7.83
B2	≤ 0
B3	≤ 0

target: CaRvs167-3; experiment: as above
Summary of the method: as §1

Binder	SPOT peptide array binding signal intensity
B1	1.5
B2	≤ 0
B3	≤ 0

target: CaSho1; experiment: as above
Summary of the method: as §1

Binder	SPOT peptide array binding signal intensity
B1	≤ 0
B2	≤ 0
B3	8.5

target: CaSla1-D1-D2; experiment: as above
Summary of the method: as §1

Binder	SPOT peptide array binding signal intensity
B1	≤ 0
B2	≤ 0
B3	≤ 0

target: CaSla1-D3; experiment: as above
Summary of the method: as §1

Binder	SPOT peptide array binding signal intensity
B1	≤ 0
B2	≤ 0
B3	≤ 0

target: ScAbp1; experiment: as above
Summary of the method: as §1

Binder	SPOT peptide array binding signal intensity
B1	≤ 0
B2	≤ 0
B3	≤ 0

target: ScBbc1; experiment: as above
Summary of the method: as §1

Binder	SPOT peptide array binding signal intensity
B1	≤ 0
B2	≤ 0
B3	≤ 0

target: ScBem1-D1; experiment: as above
Summary of the method: as §1

Binder	SPOT peptide array binding signal intensity
B1	≤ 0
B2	≤ 0
B3	≤ 0

target: ScBzz1-D1; experiment: as above
Summary of the method: as §1

Binder	SPOT peptide array binding signal intensity
B1	1.5
B2	618
B3	15.5

target: ScBzz1-D2; experiment: as above
Summary of the method: as §1

Binder	SPOT peptide array binding signal intensity
B1	≤ 0
B2	≤ 0
B3	10.5

target: ScCyk3; experiment: as above
Summary of the method: as §1

Binder	SPOT peptide array binding signal intensity
B1	≤ 0
B2	≤ 0
B3	≤ 0

target: ScFus1; experiment: as above
Summary of the method: as §1

Binder	SPOT peptide array binding signal intensity
B1	≤ 0
B2	≤ 0
B3	≤ 0

target: ScHof1; experiment: as above
Summary of the method: as §1

Binder	SPOT peptide array binding signal intensity
B1	1900
B2	≤ 0
B3	3250

target: ScHse1; experiment: as above
Summary of the method: as §1

Binder	SPOT peptide array binding signal intensity
B1	≤ 0
B2	≤ 0
B3	128

target: ScLsb1; experiment: as above
Summary of the method: as §1

Binder	SPOT peptide array binding signal intensity
B1	288
B2	≤ 0
B3	≤ 0

target: ScLsb2; experiment: as above
Summary of the method: as §1

Binder	SPOT peptide array binding signal intensity
B1	12
B2	≤ 0
B3	≤ 0

target: ScLsb3; experiment: as above
Summary of the method: as §1

Binder	SPOT peptide array binding signal intensity
B1	110
B2	≤ 0
B3	6.5

target: ScLsb4; experiment: as above
Summary of the method: as §1

Binder	SPOT peptide array binding signal intensity
B1	20
B2	≤ 0
B3	≤ 0

target: ScMyo3; experiment: as above
Summary of the method: as §1

Binder	SPOT peptide array binding signal intensity
B1	1490
B2	1380
B3	1950

target: ScMyo5; experiment: as above
Summary of the method: as §1

Binder	SPOT peptide array binding signal intensity
B1	901
B2	1230
B3	1820

target: ScNbp2; experiment: as above
Summary of the method: as §1

Binder	SPOT peptide array binding signal intensity
B1	≤ 0
B2	≤ 0
B3	≤ 0

target: ScPex13; experiment: as above
Summary of the method: as §1

Binder	SPOT peptide array binding signal intensity
B1	4060
B2	≤ 0
B3	≤ 0

target: ScRvs167; experiment: as above
Summary of the method: as §1

Binder	SPOT peptide array binding signal intensity
B1	32.5
B2	≤ 0
B3	≤ 0

target: ScSho1; experiment: as above
Summary of the method: as §1

Binder	SPOT peptide array binding signal intensity
B1	≤ 0
B2	≤ 0
B3	542

target: ScSla1-D1-D2; experiment: as above
Summary of the method: as §1

Binder	SPOT peptide array binding signal intensity
B1	≤ 0
B2	≤ 0
B3	≤ 0

target: ScSla1-D3; experiment: as above
Summary of the method: as §1

Binder	SPOT peptide array binding signal intensity
B1	≤ 0
B2	≤ 0
B3	1.25

target: SpAbp1-D1; experiment: as above
Summary of the method: as §1

Binder	SPOT peptide array binding signal intensity
B1	≤ 0
B2	≤ 0
B3	≤ 0

target: SpBbc1; experiment: as above
Summary of the method: as §1

Binder	SPOT peptide array binding signal intensity
B1	≤ 0
B2	≤ 0
B3	1

target: SpBzz1-D1; experiment: as above
Summary of the method: as §1

Binder	SPOT peptide array binding signal intensity
B1	683
B2	≤ 0
B3	94

target: SpBzz1-D2; experiment: as above
Summary of the method: as §1

Binder	SPOT peptide array binding signal intensity
B1	4.25
B2	≤ 0
B3	1

target: SpCyk3; experiment: as above
Summary of the method: as §1

Binder	SPOT peptide array binding signal intensity
B1	≤ 0
B2	≤ 0
B3	≤ 0

target: SpHof1; experiment: as above
Summary of the method: as §1

Binder	SPOT peptide array binding signal intensity
B1	≤ 0
B2	≤ 0
B3	≤ 0

target: SpHof1-2; experiment: as above
Summary of the method: as §1

Binder	SPOT peptide array binding signal intensity
B1	≤ 0
B2	≤ 0
B3	1210

target: SpHof1-3; experiment: as above
Summary of the method: as §1

Binder	SPOT peptide array binding signal intensity
B1	≤ 0
B2	≤ 0
B3	326

target: SpHse1; experiment: as above
Summary of the method: as §1

Binder	SPOT peptide array binding signal intensity
B1	40.8
B2	140
B3	≤ 0

target: SpLsb1; experiment: as above
Summary of the method: as §1

Binder	SPOT peptide array binding signal intensity
B1	184
B2	≤ 0
B3	≤ 0

target: SpLsb4; experiment: as above
Summary of the method: as §1

Binder	SPOT peptide array binding signal intensity
B1	225
B2	≤ 0
B3	≤ 0

target: SpMyo1; experiment: as above
Summary of the method: as §1

Binder	SPOT peptide array binding signal intensity
B1	1290
B2	691
B3	1260

target: SpNbp2; experiment: as above
Summary of the method: as §1

Binder	SPOT peptide array binding signal intensity
B1	≤ 0
B2	≤ 0
B3	≤ 0

target: SpPex13; experiment: as above
Summary of the method: as §1

Binder	SPOT peptide array binding signal intensity
B1	≤ 0
B2	≤ 0
B3	≤ 0

target: SpRvs167; experiment: as above
Summary of the method: as §1

Binder	SPOT peptide array binding signal intensity
B1	1430
B2	2.5
B3	0.5

target: SpSla1-D1-D2; experiment: as above
Summary of the method: as §1

Binder	SPOT peptide array binding signal intensity
B1	≤ 0
B2	≤ 0
B3	≤ 0

target: SpSla1-D3; experiment: as above
Summary of the method: as §1

Binder	SPOT peptide array binding signal intensity
B1	≤ 0
B2	≤ 0
B3	≤ 0
